# RecA splice inh – inhibitors of M. tuberculosis RecA intein splicing | inhibition, % (no concentration beside the values) | 290,000 tested, 0.75% active | P9WHJ3 | cell-free RecA intein splicing, fluorescence; in the data active = inhibition above about 30%;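 also: 0% = vehicle wells and 100% = reference inhibitor control wells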
# CCHF vOTU inh – CCHFV vOTU protease inhibition | 370,000 tested, 0.55% active | Pep-AMC fluorescence | inhibition, % at 11.5 µM; also: 0% = vehicle wells with enzyme and 100% = no enzyme wells
# SARS 3CLpro inh-1 – SARS-CoV 3CLpro protease inhibition | inhibition, % at 6 µM | P0C6X7 | 290,000 tested, 0.14% active | recombinant SARS-CoV 3CLpro, quenched FRET peptide cleavage; in the data active = inhibition above about 12%
# DUSP3 inh – inhibitors of human VHR1 phosphatase (DUSP3). inhibition, % at 13.3 µM. P51452. recombinant VHR phosphatase, pNPP absorbance. AID 1654. 290,000 tested, 0.52% active; in the data active = inhibition above about 50%
# Target sequence (P51452 whole entry, looked up): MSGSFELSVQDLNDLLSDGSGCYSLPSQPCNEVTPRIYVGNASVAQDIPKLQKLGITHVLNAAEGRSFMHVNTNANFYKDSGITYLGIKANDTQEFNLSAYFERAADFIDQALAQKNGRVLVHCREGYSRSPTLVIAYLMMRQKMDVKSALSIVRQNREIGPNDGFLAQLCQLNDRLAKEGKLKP
# GDH-TPI counter – GDH-TPI coupled enzyme inhibition counter-screen. inhibition, % at 4.8 µM. GDH-TPI coupled enzyme counterscreen, NADH absorbance. 360,000 tested, 1.2% active. AID 588335;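 also: 0% = DMSO wells and 100% = wells lacking the enzyme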
# FBA Mtb inh – inhibitors of M. tuberculosis fructose-bisphosphate aldolase; P9WQA3; 360,000 tested, 2.3% active; purified M. tuberculosis FBA, fluorescence read-out; inhibition, % at 1 µM; in the data active = inhibition above about 27%;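 also: 0% = vehicle and 100% = reference inhibitor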
# Target sequence (P9WQA3 whole entry, looked up): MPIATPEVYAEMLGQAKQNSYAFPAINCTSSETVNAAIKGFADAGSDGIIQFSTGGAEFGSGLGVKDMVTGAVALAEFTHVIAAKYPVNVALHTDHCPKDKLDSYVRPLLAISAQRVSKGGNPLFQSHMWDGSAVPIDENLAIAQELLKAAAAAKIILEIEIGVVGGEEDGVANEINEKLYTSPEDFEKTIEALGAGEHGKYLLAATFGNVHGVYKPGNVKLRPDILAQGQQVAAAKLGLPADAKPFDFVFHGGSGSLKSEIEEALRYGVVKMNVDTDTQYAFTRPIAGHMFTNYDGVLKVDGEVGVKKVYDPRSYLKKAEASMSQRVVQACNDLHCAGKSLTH
# SARS 3CLpro inh-2 – SARS 3CLpro inhibition, confirmation assay; shares compounds with SARS 3CLpro inh-1; QFRET protease activity assay; inhibition, % at 6 µM; 380 tested, 36% active; AID 1879; in the data active = inhibition above about 13%
# Active calls of the source: *; . = not tested or not shown. An excerpt weighted towards active compounds, which were near 4.7% of everything screened. Rule as the data show it, unless noted: active = inhibition above about 30%; inactive = the rest.
SMILES,RecA splice inh,CCHF vOTU inh,SARS 3CLpro inh-1,DUSP3 inh,GDH-TPI counter,FBA Mtb inh,SARS 3CLpro inh-2
O=C(NCc1ccco1)C(c1ccco1)N(Cc1cccs1)C(=O)Cn1nnc2ccccc21 (stereo unspecified),-2.0,9.3,14.2*,-13.9,6.8,10.0,9.6
Cc1ccc(Nc2nc(N)c([N+](=O)[O-])c(N3CCOCC3)n2)cc1C,5.5,3.1,12.8*,5.7,21.3,-4.5,-3.6
CN1C(=O)C[C@@](C#N)(C(=O)NCCc2ccccc2)[C@H]1c1ccccc1,.,-4.4,.,.,.,.,.
O=C(Nc1ccc2oc(-c3ccccc3F)nc2c1)c1cncc(Br)c1,2.9,-5.0,-3.8,8.3,11.3,1.2,.
COC(=O)[C@]1(C#N)CC(=O)N(C(C)C)[C@@H]1c1ccccc1,.,2.6,.,.,.,.,.
COc1ccc(-c2n[nH]c(C(F)(F)F)c2-c2cc3ccccc3o2)c(O)c1,16.5,10.4,13.9*,8.1,9.4,10.6,9.2
CCC(C)(C)NC(=O)C(c1cccn1C)N(C(=O)Cn1nnc2ccccc21)c1ccc(NC(C)=O)cc1 (stereo unspecified),1.2,-9.2,45.9*,10.3,2.5,-2.9,50.4*
CCCCNC(=O)/C(=C/c1ccccc1)NC(C)=O,-1.8,-16.4,-4.2,-5.7,4.8,0.0,.
COc1ccc(C(=O)Nn2cnc3scc(-c4cccs4)c3c2=O)c(O)c1,3.8,-4.5,13.6*,.,8.7,-3.2,6.3
CCOc1ccc(N(CC(=O)NCCSCc2ccco2)S(=O)(=O)c2ccc(C)cc2)cc1,-6.4,-6.4,12.3*,-13.5,7.0,-1.1,-0.9
Cc1ccc(C(=O)Nc2sc3c(c2C(=O)O)CCCCC3)o1,-0.9,26.3,8.9,-2.6,20.8,17.3,.
S=c1[nH]nc(-c2cc(-c3ccccc3)n[nH]2)n1/N=C/c1ccccc1,-8.2,-1.5,5.9,11.2,-2.6,1.3,.
CCn1cc(C(=O)NC(=S)Nc2ccccc2[N+](=O)[O-])cn1,-6.2,-3.2,12.8*,-9.1,9.8,1.7,-4.7
CCOC(=O)C1=NN(N=O)C2(CC(=O)N(c3cc(C)cc(C)c3)C2=O)C1 (stereo unspecified),-1.6,-0.2,-3.2,18.7,-1.9,1.8,.
Cc1noc(/C=C/N(C)C)c1S(=O)(=O)N1CCCC(C(=O)N2CCc3ccccc32)C1 (stereo unspecified),.,-4.3,-8.5,.,14.8,-1.1,.
C[C@H]1CN([C@@H](C)CO)C(=O)Cc2cc(NS(=O)(=O)c3ccc(Cl)cc3)ccc2O[C@@H]1CN(C)C(=O)Nc1cccc2ccccc12,.,-9.3,.,.,-14.6,16.2,.
CCC1CN(C(=O)NCc2ccc(C)cc2)c2cc(Cl)ccc2O1 (stereo unspecified),-0.1,-0.8,6.7,-11.9,8.3,-1.6,.
O=C(NCc1ccco1)C(c1ccco1)N(CCc1ccccc1)C(=O)Cn1nnc2ccccc21 (stereo unspecified),-1.0,6.5,25.9*,-3.7,2.5,2.3,27.6*
CC1OC(Nc2ccc(N=Nc3ccccc3)cc2)C(O)C(O)C1O (stereo unspecified),4.7,16.3,2.2,25.9,16.4,-16.3,.
CCCOc1nccc2c1n(C)c(=O)n2C,.,-4.2,.,.,.,.,.
C/C(=N\N=C(/N)SC1CC(=O)N(c2cccc(Cl)c2)C1=O)c1cccs1 (stereo unspecified),8.1,29.2,13.1*,21.9,40.0*,-4.8,2.2
COc1cccc(/C=N/NC(=O)c2cnccn2)c1O,1.0,7.7,1.5,21.1,18.7,-1.7,.
O=C(O)/C(=C\c1ccc(F)cc1)c1ccc(-c2ccccc2)cc1,3.0,24.8,13.0*,-28.8,8.2,4.9,11.8
Cn1c(=O)c2c(SCc3ccccc3)nc(-c3ccco3)nc2n(C)c1=O,.,.,8.7,-16.7,.,.,.
COC(=O)[C@@H](Cc1c[nH]c2ccccc12)NC(=O)c1cc(=O)[nH]c2ccccc12,-1.6,1.7,13.6*,21.7,11.1,2.9,2.3
SMILES,RecA splice inh,CCHF vOTU inh,SARS 3CLpro inh-1,DUSP3 inh,GDH-TPI counter,FBA Mtb inh,SARS 3CLpro inh-2
CCCCC1CCC(C(=O)N(CCC(C)C)c2c(N)n(CCCC)c(=O)[nH]c2=O)CC1 (stereo unspecified),.,1.2,.,.,1.8,0.8,.
Cc1ccc(CN(C(=O)Cn2nnc3ccccc32)C(C(=O)NCc2ccco2)c2cccs2)cc1 (stereo unspecified),-1.7,10.4,25.4*,1.0,7.2,-1.3,19.1*
Cc1cc(Cl)ccc1OC(C)C(=O)Nc1ccc(S(=O)(=O)Nc2cnc3ccccc3n2)cc1 (stereo unspecified),.,23.2,12.4*,9.1,7.7,7.1,8.3
O=C(/C=C/c1ccccc1Cl)Nc1cccnc1,0.3,-5.5,16.4*,21.9,6.4,-1.8,20.7*
CC(C)C[C@@H](CN)NC(=O)c1nc[nH]c1C(=O)N[C@@H](C)C(=O)CNC[C@H](C)NC(=O)c1nc[nH]c1C(=O)N[C@@H](CC(=O)O)C(=O)O,.,-1.4,.,.,-2.1,-3.1,.
O=C(c1sc2ccccc2c1Cl)N1CCN(CCc2ccccn2)CC1,2.6,12.8,-2.4,38.7,8.6,7.6,.
Cc1ccc([C@@H]2C[C@H]3[C@@H](CN2S(=O)(=O)c2ccc(Cl)cc2)C(=O)C[C@@H](c2ccc(C)cc2)N3S(=O)(=O)c2ccc(Cl)cc2)cc1,.,17.5,.,.,1.0,-0.1,.
COc1cccc(C(C(=O)Nc2ccc(F)cc2)N(C(=O)Cn2nnc3ccccc32)C2CC2)c1 (stereo unspecified),1.4,-19.4,32.8*,26.9,3.3,-1.2,37.3*
Cc1cc(NC(=O)COn2nnc3ccc(S(C)(=O)=O)cc32)ccc1Br,-12.1,7.4,23.6*,8.7,14.2,-2.4,30.9*
Cc1cc(C(=O)NC2CCCc3c2cnn3-c2ccc(C(C)(C)C)cc2)n[nH]1 (stereo unspecified),2.0,6.9,13.2*,1.9,2.5,0.6,1.6
COCCNC(=O)C(c1ccccc1)N(Cc1cccs1)C(=O)Cn1nnc2ccccc21 (stereo unspecified),2.0,5.8,23.0*,8.6,2.9,3.6,21.2*
O=C(COc1ccc(S(=O)(=O)N2CCOCC2)cc1Cl)NCc1ccc2c(c1)OCO2,.,-6.2,.,.,0.9,-0.3,.
O=C(Cc1c(F)cccc1Cl)NCCCn1ccnc1,2.5,-10.5,38.2*,13.0,6.6,2.5,-5.3
O=C(CCc1nc2ccccc2c(=O)[nH]1)OCc1ccc(Cl)cc1Cl,0.3,-3.8,-0.5,-3.9,0.7,-0.6,.
Cc1ccc(S(=O)(=O)Nc2cc(-c3ccccc3)nn2C)cc1Cl,3.1,-6.9,13.6*,16.3,9.6,-0.1,8.9
CC1(C)C2CC=C(/C=N/NC(=S)Nc3cccnc3)C1C2 (stereo unspecified),0.6,-14.3,15.3*,28.2,-1.3,-8.6,38.7*
Cc1ccccc1CN1[C@@H]2c3ccccc3C[C@@H]2OCCS1(=O)=O,4.4,8.4,1.0,5.0,11.2,0.9,.

# High-throughput results deposited in PubChem by several laboratories.
